# Screens (PubChem BioAssay)
# FBPA coupling cs: coupling enzyme interference in Giardia aldolase counter-screen. actives 0.67% (n = 290,000). coupling enzyme system counterscreen, AmpLite Red fluorescence. activity change, negative = inhibition, % at 58.2 µM, hits read low; in the data active means activity change below about -30%
#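 Coupling enzymes only (glyceraldehyde-3-phosphate) + compound, at 57.5 uM final, 10 min RT; add substrate/coupling/AmpLite Red mix, 20 min RT; fluorescence ex 525/em 598 nm. Actives flag coupling-system interference.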
# Tau fibril FP: tau fibrillization inhibition (FP). P10636. K18 P301L tau heparin fibrillization, Alexa594 FP, 6 h. Potency, µM (series often up to 57.7 µM), for inactives: at the highest dose activity, negative = inhibition, actives largely listed as inhibitors. actives 0.39% (n = 280,000); further: potency means the concentration at half of the fitted maximal effect; nearly all actives have a fitted effect of over 55% in size
#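 Human tau K18 […] P301L fragment, 15 uM unlabeled plus 0.24 uM Alexa 594-labeled tau (final), with compound and 20 uM heparin in 100 mM sodium acetate pH 7; 6 hr at 37 C, then Alexa 594 FP read.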
# USP1-UAF1 inh: blocks the human USP1/UAF1 deubiquitinase complex; Potency, µM (titrated, usually from 57.1 µM), for the others: at the highest dose activity change, negative = inhibition, hits mostly inhibitors; O94782; recombinant USP1/UAF1, Ub-Rhodamine cleavage fluorescence; actives 0.23% (n = 390,000); further: potency means the concentration at half of the fitted maximal effect; nearly all actives have a fitted effect of over 60% in size
# Target sequence (O94782 whole entry, looked up): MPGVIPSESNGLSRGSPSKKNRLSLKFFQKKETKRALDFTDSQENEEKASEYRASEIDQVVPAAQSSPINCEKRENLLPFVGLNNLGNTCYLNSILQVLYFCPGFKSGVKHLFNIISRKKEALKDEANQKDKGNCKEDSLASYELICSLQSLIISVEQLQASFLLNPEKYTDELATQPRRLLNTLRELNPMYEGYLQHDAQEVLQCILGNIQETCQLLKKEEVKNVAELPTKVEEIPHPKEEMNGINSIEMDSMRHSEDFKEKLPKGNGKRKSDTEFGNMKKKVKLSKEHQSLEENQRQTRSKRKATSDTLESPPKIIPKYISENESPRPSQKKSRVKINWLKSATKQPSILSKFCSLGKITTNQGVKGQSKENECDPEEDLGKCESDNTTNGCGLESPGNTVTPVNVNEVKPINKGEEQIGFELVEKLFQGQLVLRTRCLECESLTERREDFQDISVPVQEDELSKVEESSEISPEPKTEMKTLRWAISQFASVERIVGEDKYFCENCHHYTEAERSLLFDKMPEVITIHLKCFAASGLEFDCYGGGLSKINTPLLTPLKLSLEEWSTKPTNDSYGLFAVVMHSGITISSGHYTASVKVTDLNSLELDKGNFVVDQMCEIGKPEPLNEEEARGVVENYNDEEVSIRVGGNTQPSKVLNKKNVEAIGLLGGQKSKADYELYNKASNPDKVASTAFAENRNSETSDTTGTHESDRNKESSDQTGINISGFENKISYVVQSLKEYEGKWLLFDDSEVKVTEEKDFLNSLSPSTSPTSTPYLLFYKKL
#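 USP1/UAF1 complex at 1 nM was preincubated with compound for 15 min at room temperature, then Ub-Rho substrate (150nM final) was added. Fluorescence (480/540 nm) was read kinetically, 6 reads every 60 seconds.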
# Tau ThT inhib: inhibitors of human tau fibril formation, thioflavin T binding | recombinant tau K18 P301L, heparin-induced fibrillization, ThT fluorescence | Potency, µM (doses to about 57.4 µM), for inactives: at the highest dose activity, negative = inhibition, usual class: inhibitors | actives 2.1% (n = 270,000); further: potency means the concentration at half of the fitted maximal effect; nearly all actives have a fitted effect of over 55% in size
#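 Aggregation was driven by heparin (20 uM final) acting on recombinant tau […] bearing P301L in 100 mM sodium acetate pH 7; fibrils were detected with Thioflavin T.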
# Tau fluor cs: counter-screen for tau fibril formation inhibitors | actives 0.93% (n = 280,000) | Potency, µM (titrated, usually from 57.7 µM), for inactives: at the top dose activity change, negative = decrease | AID 1463 | tau K18 P301L Alexa594 fluorescence, heparin fibrillization; further: potency means the concentration at half of the fitted maximal effect; nearly all actives have a fitted effect of over 55% in size
#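 Human tau K18 P301L (15 uM unlabeled, 0.24 uM Alexa 594-labeled) in 100 mM sodium acetate pH 7 with 20 uM heparin, 6 hr at 37 C. ThT 30 uM added, 1 hr ambient; Alexa 594 FP and total fluorescence read at 555/632 nm.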
# * = called active by the depositor; u = inconclusive; x = not tested or not shown; ! = a repeat was not active; [ ] = dose if it differs, or a comment. This is a sample that favours compounds with a hit; in the whole collection about 2.3% have one here. Unless noted, the call rests on the fitted dose curve; in most records, active means well fitted curve in the direction sought with a large enough effect; inconclusive means small, poorly fitted or top-dose-only effect, or another doubt; inactive means no such curve, though single readings can be large; an effect the other way counts as inactive or inconclusive. On the % scale 0 is the no-effect control and ±100 the full control effect.
SMILES,FBPA coupling cs,Tau fibril FP,USP1-UAF1 inh,Tau ThT inhib,Tau fluor cs
Cc1nc(-c2cccc(F)c2)sc1CCNC(=O)Cc1ccc(F)cc1,x,-4.0%,6.1%,-9.7%,-8.6%
CC(C)CO/N=C1/C[C@@H](O)[C@@H](O)[C@@H]2[C@@H]3C(=O)N(C4CCCCC4)C(=O)[C@H]3CC[C@@H]12,0.2,-4.7%[11.6 µM],x,-14.5%[11.5 µM],-16.1%[11.6 µM]
CCN(CC)CCNC(=O)c1ccc(NC(=O)c2cn(-c3ccccc3)nc2-c2cccs2)cc1,-2.3,10µM*,-19.6%,1.3%,u
Cc1ccc(N=Nc2c(=O)[nH]n3c(C)cc(C)nc23)cc1,-1.2,-5.4%,-3.4%,20µM*,-11.9%
CCc1ccccc1NC(=O)Cn1nc(CC)n2c(cc3sccc32)c1=O,x,-7.1%,-6.1%,-0.1%,-3.6%
CCOc1ccc(C2C(C(=O)C3CC3)N3C=C(C#N)C=CC3C2(C#N)C#N)cc1 (configuration not stated),-8.7,u,x,15.8µM*,-23.6%
CCCN(CCC)CCCNC(=O)c1nn(C)c2c1CS(=O)(=O)c1ccccc1-2,x,7.6%,-12.5%,-15.3%,-13.2%
Oc1ccc(/C=N/Nc2cccc3cccnc23)c(O)c1,-2.8,8.7%,-4.1%,6.31µM*,7.94µM*[quencher]
CN(C)C(=O)c1ccc(-c2ccc3ncnc(N4CCNCC4)c3c2)cc1,6.1,x,x,x,x
CCCCC(C)/C=C(C)/C=C(\C)C(=O)NC1=CC(O)(/C=C/C=C/C=C/C(=O)NC2=C(O)CCC2=O)C2OC2C1=O (configuration not stated),2.0,x,x,x,x
Cc1cc(Cl)ccc1NC(=O)CCn1nc(C)c2c(C)n(-c3ccccc3)nc2c1=O,x,2.0%,u,14.2%,9.5%
Clc1ccc(Nc2nc(C3CC3)cs2)cc1,-8.3,u,-11.4%,u,15.8µM*[quencher]
C[C@@H]1Cc2c(O)c(O)cc(O)c2C(=O)O1,-2.8,25.1µM*,-20.7%,31.6µM*,-20.8%
CCc1ccc(NS(=O)(=O)c2ccc3[nH]cc(C(=O)NCc4ccc(C)cc4)c(=O)c3c2)cc1,x,3.55µM*,-19.6%,9.7%,u
Cc1ccc(C)c(N2CCN(C(=O)CCCCCn3c(=O)[nH]c4ccccc4c3=O)CC2)c1,x,5.9%,-34.1%,u,-24.8%
CCOC(=O)N1CCN(S(=O)(=O)c2ccc([N+](=O)[O-])cc2)CC1,3.3,5.8%,-5.9%,-0.7%,0.1%
CCc1nnc(NC(=O)CN2C(=O)/C(=C/c3cc(OC)c(OC)c(OC)c3)SC2=S)s1,9.3,u,u,7.94µM*,u
Nc1c(C(=O)NCc2ccc3c(c2)OCO3)c2nc3ccccc3nc2n1CCCN1CCOCC1,-27.1,3.0%,u,u,u
CCOC(=O)N1CCN(c2ccc([N+](=O)[O-])cc2)CC1,-3.1,3.9%,-12.5%,3.98µM*,-5.2%
COc1ccc2c(c1)NC(c1ccc(Cl)cc1)=NC(c1cccs1)=N2,x,10.5%,-8.7%,u,u
O=C1C(Cl)=C(NCc2cccnc2)C(=O)c2ccccc21,13.1,x,u,x,x
COc1ccccc1N1CCN(C(=O)Cc2cccs2)CC1,-32.2*,-1.8%,-19.5%,-15.6%,-13.7%
CN1CCS/C1=C\C=C1/SC(=S)N(CC(=O)O)C1=O,-0.1,1.6%,25.1µM*,u,-1.1%
CCc1nn2c(=O)cc(COc3ccc(/C=C(\C#N)C(=O)Nc4ccc(C)cc4)cc3)nc2s1,x,4.5%,-11.4%,u,-9.1%
O=C1CC(c2ccc(Cl)cc2)CC(=O)C1CS(=O)(=O)c1ccccc1 (configuration not stated),13.9,3.9%,-1.0%,u,-13.9%
SMILES,FBPA coupling cs,Tau fibril FP,USP1-UAF1 inh,Tau ThT inhib,Tau fluor cs
CC(/C=C/c1ccc(N(C)C)cc1)=N\N=C1\NC(=O)CC(C(=O)Nc2ccccc2)S1 (configuration not stated),0.2,8.9%,u,u,u
Cc1ccc(-c2nn(CC(=O)NCc3ccccc3)c3c2cnc2ccc(F)cc23)cc1C,x,-9.4%,-6.5%,-8.7%,-2.6%
CC(=O)c1ccccc1OC(=O)c1ccc([N+](=O)[O-])o1,-6.7,u,u,7.94µM*,-23.5%
CCN(C(=O)Cn1nc2c3cc(F)ccc3n(Cc3cccc(C)c3)cc-2c1=O)c1cccc(C)c1,x,0.8%,-18.0%,-16.1%,4.1%
O=C(Nc1ccccc1)Nc1ccc(Oc2cccnc2)nc1,-2.3,2.8%,-2.6%,7.6%,-6.8%
COc1ccc(C(=O)NCCn2cc(SCC(=O)Nc3ccc(F)cc3)c3ccccc32)cc1,x,u,-18.5%,u,14.1µM*[quencher]
COc1ccc(Cl)cc1NS(=O)(=O)c1cc(-c2cc(C)no2)ccc1C,x,-10.0%,-1.1%,3.0%,u
COc1ccc(Cl)cc1NC(=O)N1CCN(S(=O)(=O)c2ccc3c(ccn3C)c2)CC1,x,-15.7%,-11.7%,10.0%,-12.2%
CCOc1ccc(NS(=O)(=O)c2ccc(C(=O)N(C)C)s2)cc1,x,-3.8%,-5.3%,5.6%,-4.2%
C/C(Cn1nnc([N+](=O)[O-])n1)=N\NC(=O)c1ccccc1,-40.2*,-2.3%,4.4%,-5.8%,-3.1%
Cc1ccc(CNS(=O)(=O)c2ccc3[nH]c4c(c3c2)CCCC4)cc1,x,u,2.0%,0.5%,u
NC(=O)c1c(/N=C/c2cccs2)sc2c1CCCC2,0.5,-6.0%,-10.7%,2.24µM*,-10.4%
O=Nc1ccc2oc(=O)ccc2c1,x,u,x,u,-23.9%
O=C1CC(c2c(Cl)cccc2Cl)c2c(ccc3ccccc23)N1 (configuration not stated),x,-11.4%,u,-7.2%,-5.3%
